54 sequences from publication PMC7819943, “Rice protein-binding microarrays: a tool to detect cis-acting elements near promoter regions in rice” can be followed below.

Over roughly 68,000 sequences, “fluorescence intensity (a.u.)” has its median near 9,100; the highest 2% begin near 16,000. Many of the other results were omitted from the sample, so the highest values are more common in it than they were.

For the experiment, the target named is OsWRKY34 (Oryza sativa, UniProt Q0JBA9 1-250). As to the kind of experiment: protein-binding microarray (RPBM); PBS, 2% BSA, 51.3 ng/ul salmon testes DNA, 50 uM zinc acetate, 200 nM TF, 25 C, 1 h; high values mean tight binding. The conditions noted are these: protein: recombinant; tags: N-terminal polyhistidine and DsRed monomer fusion (pET32a); label: CyDye5-dUTP incorporated in the synthesized complementary strand; 3' TTTTT single-stranded linker to array surface; dsDNA, one strand shown. In a few lines: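 Transcription factors, each fused N-terminally to a polyhistidine tag and DsRed, were expressed in E. coli BL21-CodonPlus and purified on Ni–NTA. A custom Agilent array was made double-stranded by primer extension with Cy5-dUTP and blocked with 2% BSA. It was incubated with 200 nM protein in PBS, 2% BSA, salmon testes DNA and 50 µM zinc acetate at 25 °C for 1 h, then washed. The binding signal is per-feature fluorescence intensity (arbitrary units) read on an Axon 4000B scanner.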
OsWRKY34, sequence (Q0JBA9 entry or part of it): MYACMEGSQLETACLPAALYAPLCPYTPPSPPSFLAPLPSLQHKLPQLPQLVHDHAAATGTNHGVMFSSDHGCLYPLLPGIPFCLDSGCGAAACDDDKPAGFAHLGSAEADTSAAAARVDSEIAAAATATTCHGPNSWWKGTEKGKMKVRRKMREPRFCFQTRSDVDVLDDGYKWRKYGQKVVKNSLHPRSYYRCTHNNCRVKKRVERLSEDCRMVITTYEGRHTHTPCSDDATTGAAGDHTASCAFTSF
On to “AAATACAACTTTGACTTTTTGTTTCTTTAAAAATATTTATCGGAGTCACCTAGTGCAG”, for which the binding signal is 9920 fluorescence intensity (a.u.).

On to “CTGGACGCGGTCCTGCACGACACATGCATCATCTCCTCAACGGAGTCACCTAGTGCAG”, for which the binding signal was 8570 fluorescence intensity (a.u.).

“GTTGACTTTTTAGCACGTGTTTGACCGTTCGTCTTATTAACGGAGTCACCTAGTGCAG”: the binding signal is 9780 fluorescence intensity (a.u.).

For “GCCTGGCGCGCCTCTCCTGCTCTGTTGGACCGCCGCGCCCCGGAGTCACCTAGTGCAG”, the binding signal is 12000 fluorescence intensity (a.u.).

For “TCTTTTTTCCATCCATCTTTTTTTCGCCGTTCTTTCCGGTCGGAGTCACCTAGTGCAG”, the binding signal was 8220 fluorescence intensity (a.u.).

In the case of “GTATTGCAATTTTTTTTTGTTTGTGTTGTATCTGTTCTCTCGGAGTCACCTAGTGCAG”, the binding signal is 8110 fluorescence intensity (a.u.).

“AACATAACTGTCTTCTTCCATTTGTATGTCATGTTTCTGTCGGAGTCACCTAGTGCAG”: the binding signal was 10700 fluorescence intensity (a.u.).

On to “AATTCTATGCCTCGATACATTTTTGGTGTTTATTATGGTTCGGAGTCACCTAGTGCAG”, for which the binding signal was 8460 fluorescence intensity (a.u.).

As to “TTCGTCTCCGTTTCGTCTTCTTCTTCTTCTTCTTCTTCGGCGGAGTCACCTAGTGCAG”, the binding signal was 8790 fluorescence intensity (a.u.).

Consider “GCAGGCGGCGGAGGATTTTTGGGAGGGGAAAACGGCGAGTCGGAGTCACCTAGTGCAG”, for which the binding signal was 8540 fluorescence intensity (a.u.).

For the sequence “CTAATTAGTACTGCAATTTTGGGTCCTTGGGTTGTTAGAACGGAGTCACCTAGTGCAG”, the binding signal is 16900 fluorescence intensity (a.u.).

On to “CCGTTACATGACGTGGGCCCCACCCAGCCGCGCCAGCCCACGGAGTCACCTAGTGCAG”, for which the binding signal is 8450 fluorescence intensity (a.u.).

As for “ATAGCACCTCGAAACACCAAACTATTGCTATTAACATTTTCGGAGTCACCTAGTGCAG”, the binding signal is 9650 fluorescence intensity (a.u.).

With “GCCGAGCCGCGTCCCTTTTTCCCATCGCCCACGCAGCGAGCGGAGTCACCTAGTGCAG”, the binding signal is 8920 fluorescence intensity (a.u.).

As for “AGGTCAACAACCAGTGTCAAGATCTGACCATGCAATTAGCCGGAGTCACCTAGTGCAG”, the binding signal is 17600 fluorescence intensity (a.u.).

For “CGCTCACTCGGTTTGGTTTGGTTTGGATTGTATTGGGTTGCGGAGTCACCTAGTGCAG”, the binding signal was 39200 fluorescence intensity (a.u.).

In the case of “TGTGCCTGCCGACTCGCCCACGCAACTCCGACTCTTTCCTCGGAGTCACCTAGTGCAG”, the binding signal is 13500 fluorescence intensity (a.u.).

As for “ACTTGCCTTGTTTCTTGTTCTTGTTCATTTCGACCGTTGTCGGAGTCACCTAGTGCAG”, the binding signal was 17100 fluorescence intensity (a.u.).

Consider “GTGGGCTGGGCTTCTTCTTCGTCGTCTCATACCAATCGTGCGGAGTCACCTAGTGCAG”, for which the binding signal is 17100 fluorescence intensity (a.u.).

In the case of “TAATGTCCCTATTTTGTTATAGTGTTCCTCCAATAATCTGCGGAGTCACCTAGTGCAG”, the binding signal was 8290 fluorescence intensity (a.u.).

For “TCGTGGGAAGGGCAAAGAAAAGACGGGGTGGTGGGCATCGCGGAGTCACCTAGTGCAG”, the binding signal is 8420 fluorescence intensity (a.u.).

Turning to “GTGCAGCAATCATCTCGTCCACCTCACCTTACCCGAAACCCGGAGTCACCTAGTGCAG”, the binding signal is 8340 fluorescence intensity (a.u.).

Take “TTTTTACATCTTAGCCCCTTGCCGCTTTTGCGAATTTTGCCGGAGTCACCTAGTGCAG”: the binding signal is 9810 fluorescence intensity (a.u.).

On to “ATTTTTTAAGTGTACGTTGTTGTTGACTTTTTTTATTAACCGGAGTCACCTAGTGCAG”, for which the binding signal is 14400 fluorescence intensity (a.u.).

For the sequence “AAAGTTGGGGTCAGGTGGTTTTGGTTCTGTGTTCAAGGGACGGAGTCACCTAGTGCAG”, the binding signal is 11500 fluorescence intensity (a.u.).

In the case of “GTTCTTGGTTCCTGCATTTCTTTTCTTTTTTGCCTTTGTTCGGAGTCACCTAGTGCAG”, the binding signal is 11300 fluorescence intensity (a.u.).

As to “TTGGTGAGAACAGCCTTATCTCTATCGCTTTACTCTCTCTCGGAGTCACCTAGTGCAG”, the binding signal is 8150 fluorescence intensity (a.u.).

On to “GCGATCTTCGCGGCTTCACCATCATACCTGCAACTGCAACCGGAGTCACCTAGTGCAG”, for which the binding signal was 8220 fluorescence intensity (a.u.).

With “TCCGCCGCCGTCTCCGCCGCCTCCAGCCATCGATCCCGGCCGGAGTCACCTAGTGCAG”, the binding signal was 8250 fluorescence intensity (a.u.).

Turning to “CACTCCACCATTGTCATCTTTACTATCGGTAATTGTTGATCGGAGTCACCTAGTGCAG”, the binding signal is 8440 fluorescence intensity (a.u.).

As for “CTTTTTTGGGTGATTTTTTTTCACTTGGGGTGGGTGATAACGGAGTCACCTAGTGCAG”, the binding signal was 21800 fluorescence intensity (a.u.).

With “GTACTCCCTCTGACCCTAAATATTTGACGTCGTTGACTTTCGGAGTCACCTAGTGCAG”, the binding signal was 16300 fluorescence intensity (a.u.).

As for “TAGGGGTTAGTGTGCGAGCATGTGCTGTGTAATTTTTTAACGGAGTCACCTAGTGCAG”, the binding signal is 10600 fluorescence intensity (a.u.).

“CGCTCCACCACCCGCCCGCTCGCCCATTTCCTCTCCCTTTCGGAGTCACCTAGTGCAG”: the binding signal was 12300 fluorescence intensity (a.u.).

Turning to “TGCCCGACTTGGCTTTCTCCTCCTCTCTCCTCCCGCAACCCGGAGTCACCTAGTGCAG”, the binding signal was 8600 fluorescence intensity (a.u.).

As for “TTTTCTCCTTTCGCGTTGCGTCCGCGATCCGATCGATCGACGGAGTCACCTAGTGCAG”, the binding signal was 9560 fluorescence intensity (a.u.).

With “TTTTTCTTTTTATTGTCTTGTTCTCGTGCGTGTTGAAAAACGGAGTCACCTAGTGCAG”, the binding signal was 20300 fluorescence intensity (a.u.).

Regarding “CGGGCTCTGGTTTTACCGAATAAATGCTCTGGGCCTAATACGGAGTCACCTAGTGCAG”, the binding signal was 8020 fluorescence intensity (a.u.).

For the sequence “AACCTCCACACACCCGCTCATACTACAAGCTAGGTAATCACGGAGTCACCTAGTGCAG”, the binding signal was 8040 fluorescence intensity (a.u.).

Turning to “GTTTTCTTTCTTTTTTTTTTCCACCTGTCGCACTGTACATCGGAGTCACCTAGTGCAG”, the binding signal is 11800 fluorescence intensity (a.u.).

As for “GGGTGACGGGAGCAGCGGCGCGCGGGTGGTGGGGCTTGGACGGAGTCACCTAGTGCAG”, the binding signal was 10700 fluorescence intensity (a.u.).

Regarding “GAGGGGAGGGGTTTGGTTTGCTTGGACACTTTGGTTTGGTCGGAGTCACCTAGTGCAG”, the binding signal was 20100 fluorescence intensity (a.u.).

As to “GTTTGGGATGTCGCGGGGATTTAGGGGCGGTGGGTGGTTTCGGAGTCACCTAGTGCAG”, the binding signal was 39300 fluorescence intensity (a.u.).

On to “GGTTTGGCTTGGCTTGGCGGCTGGTTCTGCTGAGGCTGACCGGAGTCACCTAGTGCAG”, for which the binding signal is 11900 fluorescence intensity (a.u.).

Regarding “GCGGCGTTGCGGATGGGGACGGGGACGGGGACGGCGGCGACGGAGTCACCTAGTGCAG”, the binding signal is 10400 fluorescence intensity (a.u.).

For “TTGTTGGGTGCTGAATTGCTGATGTGGTGGGGTGACATGACGGAGTCACCTAGTGCAG”, the binding signal was 12500 fluorescence intensity (a.u.).

On to “GGCCTTGTTCGGTTGGTCCGGGAATGACTGGGGTTGGGCTCGGAGTCACCTAGTGCAG”, for which the binding signal was 9210 fluorescence intensity (a.u.).

In the case of “GTACTCCTGGTCCGCATCCACCGTCCATCCGCGTACCGCACGGAGTCACCTAGTGCAG”, the binding signal was 11000 fluorescence intensity (a.u.).

Regarding “CTTCTGCTTCTGGTTCTGGTTCGCCTTCCTAGTTCCTACCCGGAGTCACCTAGTGCAG”, the binding signal is 8330 fluorescence intensity (a.u.).

Consider “CAATTCACGCCACCCGCTCCGCCTCTCGCCGCCTCGACCGCGGAGTCACCTAGTGCAG”, for which the binding signal is 11000 fluorescence intensity (a.u.).

As to “ACGTAGGAAGGTGGAAGCGGTTTCTTGGGGTTTGGATATGCGGAGTCACCTAGTGCAG”, the binding signal is 11000 fluorescence intensity (a.u.).

Turning to “ATCTGTTATGTTTGCCCTGTCATTGGTTCTGCTAATCAATCGGAGTCACCTAGTGCAG”, the binding signal was 9160 fluorescence intensity (a.u.).

With “CTACGATACACCGCTTGTTTCTGTTTTTCTTATCTAGGAACGGAGTCACCTAGTGCAG”, the binding signal was 9180 fluorescence intensity (a.u.).

For the sequence “ATATCGAAATTGATGCTTGACCAGTCAACACTACTTAATCCGGAGTCACCTAGTGCAG”, the binding signal was 9070 fluorescence intensity (a.u.).
